# Assay results taken from the supplement of paper PMC3334620.
# In all, about 33,000 sequences were measured (“E-score (-0.5 to 0.5)”: median about -0.015, highest 2% from about 0.3 on). The sample holds the highest values, similar sequences and a random draw of the others, so the mix is not that of the screen.
# Biological target: T1, Abf1 (UniProt P14164)
# T1 sequence: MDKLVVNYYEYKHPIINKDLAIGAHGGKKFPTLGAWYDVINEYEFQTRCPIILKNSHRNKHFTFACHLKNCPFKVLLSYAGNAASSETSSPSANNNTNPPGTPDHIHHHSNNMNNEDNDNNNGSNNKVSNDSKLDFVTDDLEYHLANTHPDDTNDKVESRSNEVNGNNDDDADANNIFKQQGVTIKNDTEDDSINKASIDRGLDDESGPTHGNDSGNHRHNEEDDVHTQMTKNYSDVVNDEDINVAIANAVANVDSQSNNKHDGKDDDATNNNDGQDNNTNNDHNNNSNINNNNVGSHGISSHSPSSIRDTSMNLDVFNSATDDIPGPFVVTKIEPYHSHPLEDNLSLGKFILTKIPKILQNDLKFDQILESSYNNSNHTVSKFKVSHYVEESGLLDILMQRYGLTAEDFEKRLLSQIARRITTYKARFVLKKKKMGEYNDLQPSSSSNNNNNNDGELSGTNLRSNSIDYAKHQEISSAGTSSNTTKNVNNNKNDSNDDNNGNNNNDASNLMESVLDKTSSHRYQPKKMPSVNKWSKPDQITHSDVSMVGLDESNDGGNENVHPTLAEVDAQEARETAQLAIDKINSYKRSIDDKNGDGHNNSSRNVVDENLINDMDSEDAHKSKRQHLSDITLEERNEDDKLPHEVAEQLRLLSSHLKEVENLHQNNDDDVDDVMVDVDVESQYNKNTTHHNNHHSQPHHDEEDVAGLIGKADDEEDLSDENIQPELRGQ
# Test: PBM E-score (8-mer binding enrichment) (E-score (-0.5 to 0.5)); higher = stronger / more preferred TF binding
# Details: protein concentration: 200 nM; construct: GST-full length
# Experimental: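 Universal 'all 10-mer' protein binding microarrays (Agilent AMADID 015681) probed with GST-tagged S. cerevisiae TFs (full-length or DBD) made by in vitro transcription/translation (PURExpress), about 100-200 nM. Bound TF was detected with fluorescent anti-GST. Each ungapped 8-mer (which stands for itself and its reverse complement) is scored by the PBM enrichment score (E-score), a modified Wilcoxon-Mann-Whitney statistic from -0.5 to +0.5, computed with the Universal PBM Analysis Suite. Scale: above 0.35 generally sequence-specific binding.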
row,Sequence,PBM E-score
1,ATGTCACC,0.429
2,GCGGAAAC,-0.206
3,AAACGACG,0.238
4,TCATTCGA,0.129
5,ACGTCTAA,0.196
6,CGGGCGCC,-0.053
7,ATTTCGTC,0.229
8,AAAATCCC,-0.0966
9,AGTATAAA,0.252
10,CCGACAGA,-0.00185
11,AAATGAGG,0.0174
12,AGGACATG,-0.0301
13,GCATCACC,-0.101
14,ATCATCGA,0.175
15,CAGTGATA,0.377
16,GCATATCA,0.319
17,CGAAGGCA,-0.148
18,CCAGGGTC,-0.217
19,ACCATTTA,0.0343
20,GATCTTGC,0.0639
21,GCAGACGA,0.174
22,GCCGTTGA,0.173
23,CCGTCATA,0.37
24,GACATTTA,0.0126
25,GTAATCAC,0.141

row,Sequence,PBM E-score
1,ATCCCGTA,0.215
2,AATTGACT,-0.00646
3,TTCATCAA,0.041
4,ACAGACGA,0.236
5,ACGCACAC,0.0964
6,AACGCTGT,0.00818
7,TCGTGCAA,0.361
8,AGTGACTA,0.324
9,AATTTGAC,0.183
10,AATGCTCC,-0.223
11,GCGAACAA,0.0737
12,AGGTGATC,0.276
13,ATGATGCG,0.104
14,GCGAAAGC,-0.15
15,CAATGACA,0.214
16,CACGTGCA,0.139
17,GCGTCATA,0.138
18,ATAACGGG,0.0588
19,ACGTGATG,0.215
20,AGTATCGC,0.0404
21,GCGGCGAA,-0.106
22,ACGTGTAA,0.235
23,CCCCGCGG,-0.255
24,CCTGACGA,0.214
25,AGTATAAG,0.0186

row,Sequence,PBM E-score
1,ACGATACG,0.334
2,CGACGACA,0.311
3,CGAGTCAA,-0.0144
4,CCACGAAG,0.0703
5,GGAGTGAA,-0.0623
6,CCGTAGAA,0.298
7,CAGCGATA,0.16
8,ACTGATAA,0.126
9,AGAGCGTC,0.0295
10,CTGACGTC,0.137
11,CACGGGTC,-0.0483
12,ATACTGTA,0.0204
13,CTACATAA,-0.118
14,CTGATACA,0.0567
15,AGTCATCA,0.135
16,GCATCGCC,-0.0959
17,GTACAAAA,0.344
18,ATACGGGG,0.172
19,AGTCACTA,0.315
20,ACGATCGC,0.265
21,GCTCCTGA,-0.23
22,CAAATCGC,-0.0589
23,CCACGAAA,0.216
24,CTGCACGA,0.303
25,GGATATAA,0.298

row,Sequence,PBM E-score
1,ATTTTACC,0.11
2,ATTAAGTA,0.133
3,ACGAAACA,0.245
4,AATCATAT,0.191
5,ATCATTAC,0.262
6,GTACGATA,0.259
7,ACGCACCA,-0.101
8,AACACTGA,-0.142
9,TAGTATAA,0.269
10,GATGGGAC,-0.154
11,AGCCCACA,-0.0569
12,AAAAGTTA,0.151
13,TAACGAAA,0.243
14,ACCGTAAG,0.226
15,ACGTACAA,0.218
16,AAAAATCC,-0.0226
17,GGATATTA,0.088
18,CACCTCGC,-0.0945
19,ATAATAGC,0.0936
20,CACGAAAC,0.272
21,ATCATTTA,0.305
22,CTGTCTGC,-0.243
23,GACGACCA,0.286
24,ATATCATC,0.408
25,ATCGTTGA,0.208

row,Sequence,PBM E-score
1,TACGGCGA,0.313
2,GCATGATA,0.268
3,CCGTACTA,0.338
4,GTGATACA,0.311
5,GTTGACAA,0.16
6,AGCGCCAG,-0.0266
7,GTGTCGGA,0.0611
8,CGACACGC,0.0501
9,CGGCCGAG,0.0212
10,ATTTAAAT,0.189
11,AATGATAA,0.408
12,ATATAAAC,0.0743
13,TGACGACA,0.361
14,CCTCGTGA,0.363
15,CACAAGAG,-0.0119
16,ACCCACGA,0.287
17,CAGCTTCG,0.0552
18,GGCGATCA,-0.0321
19,GGTACGAA,0.339
20,ATGAGCGC,0.0585
21,CCGTCGCA,0.282
22,CACTATGA,-0.138
23,AAAACGCA,0.00195
24,TAAAGACA,-0.183
25,CTGACGAA,0.239

row,Sequence,PBM E-score
1,TCTGATAA,0.134
2,CAGTGACA,0.3
3,GTGACGAA,0.315
4,ACTTACGA,0.325
5,TATCGCGA,0.34
6,CGGGATGA,0.0791
7,ACGGCGAA,0.343
8,CGTCATAC,0.316
9,GCTGAGGA,-0.131
10,CCAGGATA,0.126
11,CTTTATCC,-0.0621
12,GAGCAAGC,-0.0234
13,ACATTGAG,-0.169
14,TCATCAGA,0.094
15,AATTTGCC,-0.136
16,ACGGGTGA,0.32
17,CATCACGC,0.191
18,CAGCTTTC,-0.00915
19,TCGTTCAA,0.357
20,ATTAAGCC,0.0493
21,AACACTAC,-0.0369
22,GGGGAATA,-0.112
23,ATATCAGC,0.00929
24,TCCGTGAA,0.238
25,AGGACGAC,0.12

row,Sequence,PBM E-score
1,CGATAACA,0.106
2,ACATACGC,-0.0157
3,AGGGTGGG,-0.0843
4,CGTACTCA,0.304
5,GTCCCGAA,0.00205
6,ATGACACA,0.266
7,GCAGTGAC,0.15
8,CTCGTCAC,0.336
9,CACCGTAC,0.385
10,GATTGGGA,-0.197
11,ACTTATCA,0.231
12,ATTAGATC,-0.00144
13,ATTTATGA,0.229
14,ACACGAAG,0.269
15,CAATACTG,-0.239
16,AATACGGC,0.32
17,ACGTGATA,0.318
18,TATGCGGA,0.0153
19,CATCACGA,0.0436
20,GTACTGCA,-0.101
21,AGATGACT,-0.0855
22,AAATTCGT,0.328
23,CCGTTTAA,0.266
24,CAATGATC,0.31
25,GGATGAAA,0.128

row,Sequence,PBM E-score
1,TACAACCA,-0.0973
2,ATCACTAG,0.357
3,CTCGTCAG,0.182
4,GCCGTTCA,0.156
5,GCTCACCA,-0.17
6,ATCGCAGC,-0.0387
7,ATGACAAC,0.343
8,ATCACTTG,0.355
9,AATCGTGG,0.125
10,TCCCACGA,0.326
11,AATCGTCT,0.269
12,CCGAGTTA,0.0322
13,ATTATGGG,0.00349
14,GCGACTAC,-0.134
15,AGTATATA,0.31
16,TATCACGA,0.366
17,CTGACAGA,0.0348
18,TCTCGAGA,0.302
19,ACATACCT,-0.0525
20,CCTATGCA,0.018
21,GCCCCTTA,-0.138
22,GCGACAGA,-0.0736
23,TACGACGA,0.329
24,GTATGAGA,0.145
25,AACCGGGG,-0.212

row,Sequence,PBM E-score
1,GGAGATGA,0.16
2,CATCGTAA,0.106
3,CATACGGC,0.346
4,AAAATGAA,0.056
5,CACGGCTA,0.307
6,CCCGGGCC,-0.304
7,TCGGTGCA,-0.0272
8,AATGTTGC,0.00562
9,ACATGACA,0.256
10,ACATCTAA,-0.0374
11,CAAACGAC,0.198
12,AAATATTA,0.217
13,CTCACTCC,-0.0715
14,GGACCCCC,-0.249
15,TAATGCCA,-0.0319
16,ATCACCGC,0.311
17,AGTTCGTA,0.264
18,GATTGGTA,0.109
19,CGACCTCA,0.00561
20,CACTGTCA,0.234
21,ATCGTCAG,0.154
22,AAGTGACA,0.394
